Consider 7 compounds from PubChem BioAssay (NCI).

Where “and” joins values, the source holds several entries; their conditions need not be identical. Equal values may be shown once. About 83,000 compounds went through this panel and 20% of them were active in at least one assay; those are over-represented in the sample as a whole.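 A percent growth of 40 corresponds to 60% growth inhibition; 0 means no net growth; -100 means all cells died. Active threshold: below 10.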 Calls of active or inactive are those of the source.

Some test systems named below: SR leukemia; RPMI-8226 leukemia; OVCAR-8 ovarian; OVCAR-5 ovarian; OVCAR-4 ovarian; SK-OV-3 ovarian; IGROV1 ovarian; OVCAR-3 ovarian; HS 578T breast; NCI/ADR-RES ovarian; T-47D breast; BT-549 breast; MDA-MB-435 melanoma; SW-620 colon; MCF7 breast; HCT-116 colon; HCC-2998 colon; KM12 colon.
Holding throughout (assay): NCI-60 one-dose screen, 48 h (100 = growth as untreated, 0 = no growth, -100 = all killed)
Details in all cases: 10 µM unless noted

Consider `O=C1/C(=C/c2cn(-c3ccccc3)nc2-c2ccccc2)SC(=S)N1c1ccccc1`, for which the growth with SR leukemia was 108% (inactive); with RPMI-8226 leukemia, 107% (inactive); in the assay with OVCAR-8 ovarian it was 104% (inactive); in the assay on OVCAR-5 ovarian, 106% (inactive); in the assay with OVCAR-4 ovarian, 103% (inactive); in the assay with SK-OV-3 ovarian, 111% (inactive). The growth in the assay with IGROV1 ovarian was 94.5% (inactive); in the assay on OVCAR-3 ovarian, 109% (inactive); in the assay on HS 578T breast, 101% (inactive); with NCI/ADR-RES ovarian it was 103% (inactive); with T-47D breast, 99.1% (inactive); in the assay on BT-549 breast it was 98% (inactive). The growth in the assay with MDA-MB-435 melanoma is 98.3% (inactive); with SW-620 colon, 99.8% (inactive); in the assay on MCF7 breast it was 93.8% (inactive); in the assay on HCT-116 colon it was 102% (inactive); in the assay with HCC-2998 colon it was 96.6% (inactive); in the assay with KM12 colon, 101% (inactive).
Take `ON=C1CCCCCCCC1`: the growth in the assay on SR leukemia is 90.9% (inactive) and 97.5% (inactive); in the assay on RPMI-8226 leukemia, 103% (inactive) and 102% (inactive); with OVCAR-8 ovarian, 102% (inactive) and 107% (inactive); with OVCAR-5 ovarian, 103% (inactive) and 105% (inactive); with OVCAR-4 ovarian, 115% (inactive) and 113% (inactive); in the assay on SK-OV-3 ovarian, 100% (inactive) and 103% (inactive). Moreover, the growth in the assay on IGROV1 ovarian is 113% (inactive) and 111% (inactive); in the assay on OVCAR-3 ovarian, 111% (inactive); with HS 578T breast, 107% (inactive) and 108% (inactive); in the assay on NCI/ADR-RES ovarian, 103% (inactive) and 105% (inactive); in the assay with T-47D breast it was 97.7% (inactive) and 99.2% (inactive); in the assay on BT-549 breast, 110% (inactive) and 101% (inactive). The growth was 103% (inactive) and 113% (inactive) with MDA-MB-435 melanoma; 108% (inactive) and 105% (inactive) in the assay with SW-620 colon; 98.9% (inactive) and 91.3% (inactive) with MCF7 breast; 105% (inactive) and 104% (inactive) in the assay with HCT-116 colon; 100% (inactive) and 103% (inactive) in the assay with HCC-2998 colon; 97% (inactive) and 97.8% (inactive) in the assay on KM12 colon.
In the case of `CCOc1ccc(N2C(N)=NC(N)=NC2(C)C)cc1`, the growth was 5.52% (active) and 92.7% (inactive) with SR leukemia; -4.32% (active) and 90% (inactive) in the assay on RPMI-8226 leukemia; 25.8% (inactive) and 91.2% (inactive) in the assay with OVCAR-8 ovarian; 55.6% (inactive) and 100% (inactive) in the assay on OVCAR-5 ovarian; 42.4% (inactive) and 108% (inactive) with OVCAR-4 ovarian; 15.7% (inactive) and 80.1% (inactive) in the assay on SK-OV-3 ovarian. In addition, the growth is 45.7% (inactive) and 80.8% (inactive) in the assay with IGROV1 ovarian; -35.8% (active) and 107% (inactive) with OVCAR-3 ovarian; 35.9% (inactive) and 96% (inactive) in the assay with HS 578T breast; 9.74% (active) and 101% (inactive) with NCI/ADR-RES ovarian; 38% (inactive) and 86% (inactive) with T-47D breast; 59.6% (inactive) and 83.4% (inactive) in the assay on BT-549 breast. In addition, the growth in the assay on MDA-MB-435 melanoma was -42.8% (active) and 82.7% (inactive); in the assay on SW-620 colon, 16.2% (inactive) and 75.8% (inactive); in the assay with MCF7 breast, 6.3% (active) and 88.3% (inactive); in the assay with HCT-116 colon, 21.4% (inactive) and 63.1% (inactive); with HCC-2998 colon, 40.2% (inactive) and 112% (inactive); with KM12 colon it was 25.1% (inactive) and 95.6% (inactive).
Consider `CCN1C(=O)N(c2ccccc2)C2NC(=S)N(/N=C/C=C/c3ccccc3)C21` (stereo unspecified), for which the growth in the assay with SR leukemia is 7.28% (active); in the assay with RPMI-8226 leukemia, -20.1% (active); with OVCAR-8 ovarian it was 5.29% (active); in the assay on OVCAR-5 ovarian, 59.7% (inactive); with OVCAR-4 ovarian it was 34.3% (inactive); in the assay on SK-OV-3 ovarian, 24% (inactive). Also, the growth in the assay with IGROV1 ovarian is 20.8% (inactive); in the assay with OVCAR-3 ovarian it was 8.14% (active); in the assay with HS 578T breast, 16.1% (inactive); in the assay with NCI/ADR-RES ovarian, 2.91% (active); in the assay with T-47D breast, 38.2% (inactive); in the assay with BT-549 breast, -8.95% (active). In addition, the growth with MDA-MB-435 melanoma was -35.1% (active); in the assay on SW-620 colon it was 26.5% (inactive); in the assay on MCF7 breast, 3.24% (active); in the assay on HCT-116 colon it was 2.69% (active); with HCC-2998 colon, 17.6% (inactive); with KM12 colon, 21% (inactive).
On to `O=C(/C=C/c1ccc(Cl)s1)c1ccc(Cl)s1`, for which the growth with SR leukemia is 78.3% (inactive) and 87% (inactive); with RPMI-8226 leukemia it was 89.9% (inactive) and 66.8% (inactive); in the assay with OVCAR-8 ovarian it was 107% (inactive) and 102% (inactive); with OVCAR-5 ovarian it was 86.5% (inactive) and 101% (inactive); with OVCAR-4 ovarian it was 84.5% (inactive); in the assay on SK-OV-3 ovarian, 94.5% (inactive) and 102% (inactive). Also, the growth in the assay on IGROV1 ovarian was 88.9% (inactive); in the assay with OVCAR-3 ovarian it was 97.3% (inactive) and 99.3% (inactive); in the assay with HS 578T breast, 96.8% (inactive); in the assay on NCI/ADR-RES ovarian, 104% (inactive) and 99.1% (inactive); in the assay with T-47D breast it was 88.8% (inactive) and 96.9% (inactive); with BT-549 breast, 103% (inactive). Further, the growth in the assay with MDA-MB-435 melanoma is 87.8% (inactive); in the assay on SW-620 colon it was 99.7% (inactive) and 95.2% (inactive); with MCF7 breast, 59.3% (inactive) and 60.5% (inactive); in the assay on HCT-116 colon it was 68.2% (inactive) and 85.8% (inactive); in the assay on HCC-2998 colon, 98.8% (inactive) and 102% (inactive); with KM12 colon, 89% (inactive) and 95.9% (inactive).
Regarding `Cc1nc(-n2[nH]c(=O)ccc2=O)sc1N=Nc1ccccc1`, the growth is 105% (inactive) with SR leukemia; 100% (inactive) in the assay on RPMI-8226 leukemia; 103% (inactive) with OVCAR-8 ovarian; 100% (inactive) in the assay with OVCAR-5 ovarian; 104% (inactive) with OVCAR-4 ovarian; 103% (inactive) with SK-OV-3 ovarian. Moreover, the growth is 95.5% (inactive) in the assay with IGROV1 ovarian; 114% (inactive) with OVCAR-3 ovarian; 95.5% (inactive) with HS 578T breast; 108% (inactive) in the assay with NCI/ADR-RES ovarian; 94% (inactive) in the assay with T-47D breast; 95.7% (inactive) in the assay with BT-549 breast. The growth in the assay on MDA-MB-435 melanoma is 102% (inactive); in the assay with SW-620 colon, 98.1% (inactive); in the assay on MCF7 breast, 94.2% (inactive); in the assay with HCT-116 colon, 97.5% (inactive); in the assay with HCC-2998 colon, 115% (inactive); with KM12 colon it was 108% (inactive).
For the compound `CCCCCCCCCCCCCCCC(=O)O[C@@H]1[C@@H](O)[C@@H](O)C([C@H](NC(=O)[C@@H]2C[C@@H](CCC)CN2C)[C@H](C)Cl)O[C@@H]1SC` (stereo partly specified), the growth is 98.5% (inactive) with SR leukemia; 90.9% (inactive) with RPMI-8226 leukemia; 103% (inactive) with OVCAR-8 ovarian; 97.1% (inactive) in the assay on OVCAR-5 ovarian; 105% (inactive) in the assay with OVCAR-4 ovarian; 98.2% (inactive) in the assay on SK-OV-3 ovarian. In addition, the growth in the assay on IGROV1 ovarian is 101% (inactive); in the assay on OVCAR-3 ovarian, 109% (inactive); with HS 578T breast it was 122% (inactive); in the assay with NCI/ADR-RES ovarian, 112% (inactive); in the assay on T-47D breast, 96.1% (inactive); with BT-549 breast, 99.4% (inactive). Moreover, the growth with MDA-MB-435 melanoma was 107% (inactive); in the assay with SW-620 colon, 114% (inactive); with MCF7 breast it was 102% (inactive); in the assay on HCT-116 colon, 103% (inactive); in the assay on HCC-2998 colon it was 115% (inactive); with KM12 colon it was 101% (inactive).
